Whole data set: some 33,000 sequences, median “E-score (-0.5 to 0.5)” near -0.041, cut for the highest 2% near 0.37. This is one part of a sample in which the highest values are shown more often than they occur.
target: T1, Ecm22 (UniProt Q05958); test: PBM E-score (8-mer binding enrichment) (E-score (-0.5 to 0.5)); higher = stronger / more preferred TF binding; conditions: protein concentration: 200 nM; construct: GST-full length
T1 sequence: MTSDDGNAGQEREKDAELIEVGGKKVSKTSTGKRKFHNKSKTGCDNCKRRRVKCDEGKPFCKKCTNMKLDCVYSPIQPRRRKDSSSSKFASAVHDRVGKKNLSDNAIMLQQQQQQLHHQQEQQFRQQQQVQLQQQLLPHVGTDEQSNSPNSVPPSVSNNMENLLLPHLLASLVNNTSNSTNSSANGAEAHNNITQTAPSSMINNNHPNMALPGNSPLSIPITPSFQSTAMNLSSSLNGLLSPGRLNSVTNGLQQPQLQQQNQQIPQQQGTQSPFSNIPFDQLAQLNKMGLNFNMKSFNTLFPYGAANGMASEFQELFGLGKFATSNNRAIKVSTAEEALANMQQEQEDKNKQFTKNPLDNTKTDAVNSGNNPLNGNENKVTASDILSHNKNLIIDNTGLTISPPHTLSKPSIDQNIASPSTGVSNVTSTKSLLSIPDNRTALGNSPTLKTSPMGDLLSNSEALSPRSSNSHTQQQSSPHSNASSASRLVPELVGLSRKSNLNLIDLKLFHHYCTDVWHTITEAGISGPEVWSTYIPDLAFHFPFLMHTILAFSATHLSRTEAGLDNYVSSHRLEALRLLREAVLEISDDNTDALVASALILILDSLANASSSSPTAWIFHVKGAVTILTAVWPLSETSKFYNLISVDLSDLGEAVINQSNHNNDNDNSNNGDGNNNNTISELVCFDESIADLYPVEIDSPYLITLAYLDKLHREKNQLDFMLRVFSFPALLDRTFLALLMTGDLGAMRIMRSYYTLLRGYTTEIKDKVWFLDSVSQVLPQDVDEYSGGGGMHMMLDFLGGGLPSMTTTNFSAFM
Method: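 Universal 'all 10-mer' protein binding microarrays (Agilent AMADID 015681) probed with GST-tagged S. cerevisiae TFs (full-length or DBD) made by in vitro transcription/translation (PURExpress), about 100-200 nM. Bound TF was detected with fluorescent anti-GST. Each ungapped 8-mer (which stands for itself and its reverse complement) is scored by the PBM enrichment score (E-score), a modified Wilcoxon-Mann-Whitney statistic from -0.5 to +0.5, computed with the Universal PBM Analysis Suite. Scale: above 0.35 generally sequence-specific binding.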

Sequence | PBM E-score
ATCATACA | 0.0909
GACGTAGA | -0.0256
CCTTACTA | 0.0754
GGTTCGAA | 0.182
CTAGAAGA | -0.0952
AGCCTAAC | -0.0712
CAAACGGA | 0.202
ATCGGGCA | -0.122
AACGATTA | 0.382
AACGGCGA | 0.381
ATGGGAGG | -0.116
ACGACGCC | 0.33
CTGAAGAC | 0.056
CGTCGTGA | 0.117
ACCGTATA | 0.459
ATGAGAAT | -0.0978
ACGATACT | 0.313
AGTTCCTC | -0.117
GCCGTATA | 0.463
AGGAACAG | -0.257
AACGACAG | 0.412
ATAGTACG | 0.325
CCTATACG | 0.465
TAACCCCA | -0.181
AAGAACGT | 0.101

Sequence | PBM E-score
CGGCGAAA | 0.0597
TGCACGAA | 0.109
CTTTTATC | -0.0345
CGACGGGA | 0.227
AGTACACA | 0.18
AAGACCTC | -0.2
AATACGTG | 0.15
AGTATGGA | -0.115
ATTGAGGA | -0.0867
ACGGGAGC | 0.225
ACGTCTTC | -0.126
CACGAAAA | 0.153
CATTACCG | -0.025
AAGAAAAC | 0.0702
GCACGATA | 0.0343
GAATCGTC | 0.14
GTATAAAC | 0.403
GGCGGCGA | -0.157
AGTCTTTG | -0.0796
AAGGGCCC | -0.0372
GCCGTACA | 0.371
CGTACGAC | 0.444
AGTACGTC | 0.0542
AAGATCAA | -0.0315
ACTTCGTA | 0.434

Sequence | PBM E-score
AGTAAATA | 0.00942
GCATCGGA | 0.126
ACGAACAT | 0.386
CCTTCGTA | 0.453
ACGGGGCA | 0.114
CGATACGC | 0.2
CGTCGTAC | 0.486
GTGGCGTA | 0.042
CATTCGTA | 0.407
AACGATGG | 0.374
ATAAGCCC | -0.136
CGTACACA | 0.402
AAACTGTT | -0.124
ACACGGGA | 0.0892
AAACGAGA | 0.463
TCCGAGCA | 0.236
TAGTACCA | -0.124
TCCGAACA | 0.0654
CTACCAAG | -0.23
AGACGATC | -0.0754
TGTATCAA | -0.0485
CGGTACAA | 0.214
CACTCGAA | 0.0641
GACGTTTA | 0.303
ATGGTACC | -0.225

Sequence | PBM E-score
ACCCCCGG | -0.189
GACTCGAA | -0.121
ACGGTACT | 0.0921
CTTGGACC | -0.134
CTACGGAC | -0.07
ATAACGGC | 0.146
AGTATAAG | 0.109
CGCAAGCC | 0.0725
GCATACAA | 0.0278
CTTAACGC | -0.0209
CAGGCCTA | -0.218
GCGAGTTA | 0.191
ATGAAGGC | -0.102
CTACTCTA | -0.204
CTTACGCA | 0.0308
ACAACCGC | 0.111
TAACGATA | 0.367
GCTCTAGA | -0.226
ACTCACCG | -0.0985
AACCTAGC | -0.09
CCTACGAA | 0.192
TCTGGGAA | 0.00899
AAAAACTG | -0.116
CCTCGCAG | 0.0132
CGCCGTAA | 0.26

Sequence | PBM E-score
CGGACTGC | -0.0684
ATAAACTG | 0.0158
GGTACACA | -0.126
CTCCGTAC | 0.386
ACGAAATA | 0.381
GGTACTAC | 0.0611
CATGCGGG | -0.05
TCGCACCA | 0.324
CGTAGCGC | 0.273
CTCAACCC | -0.14
GATCGTTA | 0.211
ATCGGTTA | 0.362
CGAAAATC | 0.162
AGAGGGGG | -0.0644
TAGAACTA | -0.0234
GTTTAGTA | 0.271
AACGACGC | 0.448
ACGATCGT | 0.43
CAATCGTC | -0.0527
AAACTGTC | -0.0481
TGACGAAA | 0.061
CGTTCCAC | 0.405
AGAAGGCA | -0.166
CCAGTTGC | -0.196
CCGCATAA | 0.119

Sequence | PBM E-score
TACGAGTA | 0.467
CGGATTTC | 0.0823
CGGTTTTA | 0.072
CATACAAA | -0.0105
ATCGTAAC | 0.368
GCCTGCGC | -0.272
ATCGCATA | 0.289
ATAGTATA | 0.211
CCACGGAG | -0.163
CTCGTTAA | 0.437
GGATACTA | -0.144
CGAAACGA | 0.424
CCTCTCAA | -0.127
AATCGATT | 0.0191
TCGTACAA | 0.49
CACTATCA | -0.0654
GAACGACC | 0.451
ACGAGATA | 0.346
AGTACGTA | 0.283
AGTTCGTC | 0.207
GACGTTAA | 0.0928
TCCTACGA | 0.26
GGCCGTAA | 0.244
CTCGCATA | 0.376
CAAGCCGC | -0.0639

Sequence | PBM E-score
TCTTACCA | 0.061
CCTCGTAA | 0.446
CCACGATC | 0.0737
GGTACAAC | 0.0714
GATACGGA | 0.285
AAACGGTA | 0.287
GGTATAGA | -0.0121
ACCGTACG | 0.385
AACGAGGA | 0.449
CCCGTTGC | 0.111
CTACCCAG | -0.0541
GATCCCGC | 0.0461
CACGATCA | -0.00633
AGTACGAA | 0.42
CACGAAAC | 0.147
AGCGCTAT | -0.048
GACGATAA | 0.0921
GCAGGTCC | 0.0428
CACCACAG | -0.132
ACCATTTG | -0.0622
CGCGATCA | 0.179
CTTCTGGC | -0.199

From the supplement of paper PMC3334620
